LmPK inh – inhibitors of Leishmania mexicana pyruvate kinase | Q27686 | purified LmPK, Kinase-Glo ATP luminescence, 1 h | Potency, µM (titrated, usually from 57.5 µM), hits mostly inhibitors | 0.37% of 290,000 active
Target sequence (Q27686 whole entry, looked up): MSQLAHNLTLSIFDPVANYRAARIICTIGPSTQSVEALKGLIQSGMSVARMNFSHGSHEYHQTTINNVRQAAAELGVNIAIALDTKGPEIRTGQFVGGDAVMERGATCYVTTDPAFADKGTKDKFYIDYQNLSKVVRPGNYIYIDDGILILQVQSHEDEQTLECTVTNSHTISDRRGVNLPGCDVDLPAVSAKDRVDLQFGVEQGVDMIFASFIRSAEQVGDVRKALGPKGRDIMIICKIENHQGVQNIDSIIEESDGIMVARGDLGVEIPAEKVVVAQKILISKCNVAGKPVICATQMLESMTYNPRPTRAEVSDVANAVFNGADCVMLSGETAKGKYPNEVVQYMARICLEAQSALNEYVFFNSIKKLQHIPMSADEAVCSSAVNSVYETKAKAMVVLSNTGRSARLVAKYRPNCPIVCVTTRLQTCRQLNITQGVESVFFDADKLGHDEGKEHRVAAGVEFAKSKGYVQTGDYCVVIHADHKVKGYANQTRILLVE
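In 50 mM imidazole pH 7.2 with 7 mM MgCl2, LmPK (0.1 nM) turned over PEP (0.5 mM) and ADP (0.1 mM) for 1 h at room temperature. Luciferase read-out of ATP.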
TbPYK inhibitor – T. brucei pyruvate kinase inhibition | TbPYK enzyme, Kinase-Glo Plus ATP luminescence, 45 min | Potency, µM (doses to about 76.8 µM), actives largely listed as inhibitors | 0.12% of 410,000 active | Q57TT1; also: nearly all actives have a fitted effect of over 50% in size
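Glycolytic pyruvate kinase of T. brucei was incubated with substrate, test compound and 130 uM ADP for 45 minutes at room temperature. Luminescent Kinase-Glo Plus signal was measured after 10 minutes.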
RE007 growth inh – less growth of the S. pombe RE007 Vpr strain; S. pombe RE007 Vpr strain, BacTiter-Glo ATP luminescence, 24 h; Potency, µM (top dose mostly 92.2 µM), hits mostly inhibitors; 0.21% of 360,000 active; active = well fitted falling curve with a large enough effect; inconclusive = small, poorly fitted or top-dose-only effect; inactive = no such curve, though single readings can be large or run the other way; also: nearly all actives have a fitted effect of over 50% in size
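Fission yeast RE007 carrying one integrated HIV-1 vpr copy, seeded at OD 0.01 in PMG+AL medium with 23 nL pinned compound. Grown 24 h at 30 degrees; viability read by BacTiter-Glo luminescence after 5 min.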
Sm TGR block – blocks Schistosoma mansoni thioredoxin glutathione reductase | 3% of 360,000 active | purified TGR, DTNB reduction, TNB absorbance 405 nm | Potency, µM (highest dose often 114 µM), actives largely listed as inhibitors | Q962Y6 | AID 485364; also: nearly all actives have a fitted effect of over 60% in size
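TGR 20 nM + NADPH 100 uM (dispensed conc.), cpd preinc 15 min RT; start with NADPH (500 uM addition) then DTNB (15 mM addition). Kinetic TNB absorbance, 405 nm filter. Four-parameter Hill fit across titration.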
Numbers stand for hits; 0 = inactive; ? = inconclusive; - = no result shown; [ ] = dose if it differs, or a comment. Shown are actives, neighbours in structure and some others; about 3% of the full set was active somewhere. Unless noted, calls follow the shape of the dose curve; as a rule, active = well fitted curve in the direction sought with a large enough effect; inconclusive = small, poorly fitted or top-dose-only effect, or another doubt; inactive = no such curve, though single readings can be large; an effect the other way counts as inactive or inconclusive.

SMILES	LmPK inh	TbPYK inhibitor	RE007 growth inh	Sm TGR block
COc1ccc(N2C(=O)CC(Sc3nnnn3-c3ccc(F)cc3)C2=O)cc1 (stereo not drawn)	0	0	16µM	-
CCOC(=O)c1cccc(NC(=O)CCS(=O)(=O)c2ccc3c(c2)CCN3C(=O)CC)c1	-	0	-	0
CCOc1ccc(-n2nc3cc(C)c(NC(=O)c4cc(OCC)c(OCC)c(OCC)c4)cc3n2)cc1	-	0	-	0
CCOC(=O)[C@H]1[C@H]2COc3ccc(Cl)cc3[C@@H]2N2C(=O)CN(Cc3ccc(Cl)cc3)C(=O)[C@@]12C	-	0	0	0
COc1ccc(CCNC(=O)CSc2ccc3ccccc3c2)cc1OC	0	0	0	0
CCOC(=O)c1ccc(N2C(=O)C=CC2=O)cc1	0	31.6µM	5.62µM	0.501µM
c1ccc(C2c3[nH]c4ccccc4c3CCN2Cc2cccn2-c2ccccn2)nc1 (stereo not drawn)	0	0	0	50.1µM
O=C(CBr)Nc1c2c(nn1-c1ccccc1)CSC2	0	0	0	35µM
CCOc1cc(CN2CCOCC2)cc(C(C)=O)c1	0	0	0	45µM
COc1ccc(-n2c(=O)c3c4c(sc3n(Cc3ccccc3)c2=O)CN(C(C)=O)CC4)cc1OC	-	0	-	0
O=C(Nc1ccccc1)c1ccc2c(c1)OCCO2	14µM	0	0	0
Cc1cc(C)c2[nH]c(=O)c(CN(CC3CCCO3)C(=S)NCc3ccco3)cc2c1 (stereo not drawn)	0	0	0	0
CCOc1cc(C(=S)N2CCOCC2)cc(Br)c1OS(=O)(=O)c1ccccc1	0	0	0	0
O=C(NCC(c1ccco1)N1CCOCC1)c1c(F)cccc1F (stereo not drawn)	-	0	0	0
CC(C)CN(C[C@@H](OP(=O)(O)O)[C@H](Cc1ccccc1)NC(=O)O[C@@H]1CCOC1)S(=O)(=O)c1ccc(N)cc1	-	0	-	-
CC(=O)Nc1ccc(C(=O)OCC(=O)N(c2ccccc2)C2CCS(=O)(=O)C2)cc1 (stereo not drawn)	-	0	0	0
Cc1cc(NC(=O)c2ccccc2)sc1C	13µM	0	?	?
CC12CCC(C(=O)N(CSC(=S)N/N=C\c3ccccc3Cl)C1=O)C2(C)C (stereo not drawn)	0	0	0	0
Oc1cc2c(cc1O)C1c3ccc(O)c(O)c3OCC1(O)C2 (stereo not drawn)	?	10µM	0	0.71µM
CCCCCCC(=O)N(O)C1CC(=O)N(Cc2ccccc2)C1=O (stereo not drawn)	0	0	0	?
COC(=O)c1cccc(Cn2c(Cl)c(/C=N/Nc3ccccc3C)sc2=O)c1	0	0	0	7.9µM
CC1(C)Cc2c(C#N)c(N3CCCC3)nc(-c3ccco3)c2CO1	0	-	-	3.5µM
Cc1cc(C(F)(F)F)nn1Cc1ccc(C(=O)NCc2ccco2)o1	0	0	0	11µM
O=C(Oc1oc(-c2ccco2)nc1C=Nc1ccccc1)c1ccoc1	0	0	0	1.4µM
CC(C)(C)C(=O)C(Cl)C(=O)Nc1ccccc1 (stereo not drawn)	0	0	0	22µM
SMILES	LmPK inh	TbPYK inhibitor	RE007 growth inh	Sm TGR block
CCN1CCc2c(sc(-n3cccc3)c2C(CCC(C)C)NC(=O)NCCC(=O)OC)C1 (stereo not drawn)	-	0	-	?
O=C(CCl)N1CCN(S(=O)(=O)Cc2ccccc2)CC1	-	0	0	16µM
COC/C=C/C1=CC2=CC(=O)C(C)(OC(=O)c3ccco3)C(=O)C2=CO1 (stereo not drawn)	0	-	-	3.16µM
CCOc1cccc(CNc2ccc(O)cc2)c1OCc1ccc(Cl)cc1Cl	0	?	?	?
C#CCOCCOCCOCCNc1nc(N2CCN(C(=O)[C@H](C(C)C)n3cc(CCO)nn3)CC2)nc(N2CCN(C(=O)[C@H](Cc3ccc(O)cc3)n3cc(CCO)nn3)CC2)n1	-	0	0	-
O=C1NC(c2ccccc2)=N/C1=C/c1ccco1	?	0	0	50µM
COc1cc(/C=C2/C(=O)NC(=O)N(c3ccc(C)cc3)C2=O)cc(OC)c1OC	0	?	0	?
COc1ccc(Nc2ncc3c(n2)CCN(Cc2ccccc2C)C3)c(OC)c1	-	0	-	0
CO/N=C(\C(=O)N[C@@H]1C(=O)N2C(C(=O)OCOC(=O)C(C)(C)C)=C(C)CS[C@H]12)c1csc(N)n1	-	0	-	-
O=C(O)c1ccc(Nc2nc3ccccc3n3cnnc23)cc1	-	0	-	0
CCOC(=O)c1ccc(-n2c(=O)[nH]c3ccccc3c2=O)cc1	0	0	0	0
N#Cc1c(N2CCOCC2)nc(-c2ccco2)c2c1CCCC2	0	0	0	2.8µM
CCN(CC)C(=O)C(Oc1ccc(C)nc1[N+](=O)[O-])c1ccccc1 (stereo not drawn)	0	0	0	0
COc1ccc(-n2nc3c(c2NC(=O)CCCCl)CSC3)cc1	0	0	0	0
Cc1cc2c(s1)c1c(C)nn(Cc3ccc(F)cc3)c(=O)c1n2C	-	-	-	0
NC(CSCc1cccc(Br)c1)C(=O)O (stereo not drawn)	0	0	0	40µM
Cc1ccc(C(=O)O)cc1NC(=S)NC(=O)C(c1ccccc1)c1ccccc1	0	0	0	56.2µM
Cc1cc(O)c(C(c2ccc(F)cc2)N2CCN(c3ccccc3)CC2)c(=O)n1Cc1ccco1 (stereo not drawn)	-	0	-	10µM
COc1ccccc1CNC(=O)/C=C/c1ccc(Br)o1	0	0	0	2.2µM
Nc1cc(-c2ccncc2)c[nH]c1=O	0	?	0	40µM
CN1OC[C@@H]2CN(C(=S)NCCc3ccccc3)[C@H](c3ccccc3Br)C[C@@H]21	-	0	0	-
COc1cccc(C2C(C(C)=O)=C(O)C(=O)N2Cc2ccco2)c1 (stereo not drawn)	0	0	0	0
COc1ccc(-c2nc(CS(=O)CC(=O)NCCc3ccc(OC)c(OC)c3)c(C)o2)cc1 (stereo not drawn)	0	0	0	?
COc1ccccc1/C=c1\sc2nc(-c3ccccc3OC)nn2c1=O	0	0	0	0
COc1cc(OC)c(/C=N/n2c(C3CCCCC3)n[nH]c2=S)c(OC)c1	?	8.9µM	0	0
COC(=O)C1=C(C)NC(C)=C(C(=O)OCCCN2CCC(c3ccccc3)(c3ccccc3)CC2)C1c1cccc([N+](=O)[O-])c1 (stereo not drawn)	-	0	-	-
CCOc1ccc(N(CC)S(=O)(=O)N2CCCC(C(=O)Nc3cc(Cl)ccc3OC)C2)cc1 (stereo not drawn)	-	0	-	0
COc1ccc(C2c3c(oc4ccccc4c3=O)C(=O)N2CCCN2CCOCC2)cc1 (stereo not drawn)	-	-	0[3.69 µM]	-

Screening data: PubChem BioAssay, National Center for Advancing Translational Sciences (NCATS)
